Results taken from PubChem BioAssay AID588849 (Broad Institute, 2011).
Potency and affinity values are given separately.

The compounds below were run against CAAX prenyl protease 2 (Homo sapiens) (UniProt Q9Y256) (assay: human Rce1 protease inhibitors, dose response, biochemical, yeast membranes, quenched-peptide fluorescence, cherry-pick (AID 588849)). Settings: yeast membrane fractions expressing human Rce1, quenched-peptide fluorescence, 4 h; series mostly up to 10 µM; activity change, negative = inhibition: at the top concentration; call rule not given here.
Chain of CAAX prenyl protease 2 (Homo sapiens) (Q9Y256 whole entry, looked up): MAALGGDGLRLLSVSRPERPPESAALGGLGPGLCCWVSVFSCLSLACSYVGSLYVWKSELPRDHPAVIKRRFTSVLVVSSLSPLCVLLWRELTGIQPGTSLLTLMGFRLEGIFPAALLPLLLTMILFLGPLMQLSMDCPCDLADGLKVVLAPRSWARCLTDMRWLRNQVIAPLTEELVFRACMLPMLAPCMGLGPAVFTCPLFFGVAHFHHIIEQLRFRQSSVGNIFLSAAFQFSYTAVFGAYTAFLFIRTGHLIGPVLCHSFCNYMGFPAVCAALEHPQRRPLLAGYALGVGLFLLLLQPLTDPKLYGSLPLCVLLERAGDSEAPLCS

Activity change, negative = inhibition, inactive:
CC(C)c1ccc(/C=C2\SC(=S)N(CCC(=O)NCCCn3ccnc3)C2=O)cc1 -5.37%
COC(C/C=C\C(=O)[C@H](C)OCc1ccccc1)OC 2.11%
CC(C)C(=O)Nc1cccc(NC(=S)NC(=O)C(c2ccccc2)c2ccccc2)c1 2.23%
COC(=O)c1sccc1NC(=O)CSc1nnnn1-c1ccccc1C 15%
O=c1c(-c2ccccc2)c(O)c2ccccc2n1-c1ccccc1 -15.8%
Cc1cc(C)n2nc(CC(=O)NNC(=O)c3ccc(N(C)C)cc3)nc2n1 -12.3%
COc1cccc(NC(=O)Nc2cccn(Cc3ccc(C)cc3)c2=O)c1 15.4% [at 3.5 µM]
CC(=O)Oc1ccc(C(=O)Nc2ccc(S(=O)(=O)NCC3CCCO3)cc2)cc1 (configuration not stated) -7.42%
COc1cccc(C2CC(c3cccs3)=NN2C(=O)CSc2nc3c(cnn3-c3ccc(F)cc3)c(=O)[nH]2)c1OC (configuration not stated) -10.8%
CCC1(c2ccccc2)NC(=O)N(CC(=O)Nc2ccc3c(C)cc(=O)oc3c2)C1=O (configuration not stated) 138%
O=C(NCC1CC1)c1ccc(Nc2nc3ccc(Br)cc3[nH]2)cc1 -1.65%
NS(=O)(=O)c1ccc(NC(=O)/C=C/c2cn(-c3ccccc3)nc2-c2cccc(Cl)c2)cc1 0.326%
Cc1cccc2sc(N(CCN(C)C)C(=O)c3ccc4ccccc4c3)nc12 -27%
COc1ccc(S(=O)(=O)N(CC(=O)N2CCCC2)Cc2ccccc2)cc1 4.57%
CCOC(=O)C[n+]1ccc2c([nH]c3ccccc32)c1C 7.21%
COc1ccc(Cc2nc3ccc(C(=O)N4CCCC4)cc3o2)cc1 -2.01%
CC(C)N1CCN(Cc2ccc(OCc3ccccc3)cc2)CC1CCO (configuration not stated) 8.65%
